# Bioassay records (PubChem)
# GALR2 antag: antagonists of human galanin receptor 2 (GALR2); hit rate 0.39% among 140,000; inhibition, % at 4 µM; GALR2-expressing cells, antagonist mode; O43603; AID 828; in the data active means inhibition above about 27%;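 further: cells stimulated with galanin 1-16 at roughly its EC80; 0% = agonist challenge control and 100% = basal control without agonist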
# Smad3 FoxH1 inh: blocks human Smad3 binding to FoxH1 peptide; TR-FRET Smad3/Dy647-FoxH1 peptide binding, europium anti-His; inhibition, % at 25 µM; hit rate 0.29% among 88,000;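 active means compounds that reduce the energy-transfer binding signal between the protein and its labelled peptide by more than half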;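 further: 0% = Smad3 plus labelled peptide maximal FRET and 100% = peptide-only background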
# Target sequence (P84022 whole entry, looked up): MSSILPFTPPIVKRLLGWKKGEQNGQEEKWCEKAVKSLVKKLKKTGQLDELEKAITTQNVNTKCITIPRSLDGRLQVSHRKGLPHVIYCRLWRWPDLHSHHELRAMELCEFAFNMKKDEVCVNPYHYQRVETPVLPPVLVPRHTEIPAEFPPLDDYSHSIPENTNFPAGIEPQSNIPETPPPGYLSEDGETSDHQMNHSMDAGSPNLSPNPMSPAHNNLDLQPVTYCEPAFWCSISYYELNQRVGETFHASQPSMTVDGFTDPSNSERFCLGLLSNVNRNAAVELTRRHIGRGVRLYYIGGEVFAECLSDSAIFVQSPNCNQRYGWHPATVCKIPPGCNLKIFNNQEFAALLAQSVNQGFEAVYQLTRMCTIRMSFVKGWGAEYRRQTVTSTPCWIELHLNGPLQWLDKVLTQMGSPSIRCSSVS
# GALR2 ag: agonists of human galanin receptor 2 (GALR2); O43603; GALR2-expressing cells, agonist activation read-out; activation, % (no concentration beside the values); hit rate 0.48% among 140,000; AID 803; in the data active means activation above about 5%, passing the limit was not always enough;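 further: 0% = vehicle buffer wells and 100% = reference agonist at full effect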
# S1P2 antag: antagonists of human S1P2 receptor | O95136 | cell-based S1P2 antagonist assay, inhibition at 5 uM | inhibition, % at 5 µM | hit rate 0.21% among 97,000 | AID 736; in the data active means inhibition above about 45%;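 further: CRE beta-lactamase reporter cells expressing human S1P2 stimulated with S1P; 0% = agonist at EC80 alone and 100% = agonist plus reference antagonist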
# S1P2 agonist: S1P2 (human) receptor agonism; activation, % at 4.5 µM; O95136; S1P2-expressing cell line, agonist reporter read-out; AID 729; hit rate 0.46% among 97,000; in the data active means activation above about 16%;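 further: 0% = vehicle low control and 100% = maximal reference agonist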
# MT1-MMP txn act: MT1-MMP promoter transcription activation; HT1080 MT1-MMP promoter luciferase reporter, luminescence, overnight; hits give high values; activation factor at 10 µM; hit rate 0.16% among 86,000;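 active means activation factor of at least 2 for MT1-MMP transcription at 10 µM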
# An asterisk follows results filed as active; x = not tested or not shown; [ ] = remark or other dose. In the library only some 1.4% were active in any assay of this set; here they are far more common.
SMILES,GALR2 antag,Smad3 FoxH1 inh,GALR2 ag,S1P2 antag,S1P2 agonist,MT1-MMP txn act
COC(=O)c1cc(-c2cccc(OC)c2)on1,-11.8,x,-0.5,4.7,-4.8,1.1
COc1ccc(OCC(O)Cn2c(=N)n(Cc3ccccc3)c3ccccc32)cc1 (centres undefined),29.1*,1.8,-2.2,45.5,-9.8,1.3
O=C(Cc1coc2ccc3ccccc3c12)N1CCCC1,1.5,1.3,-0.4,-28.7,25.5*,1.2
OC[C@@H]1CCC[C@H](n2cnc3c(=S)nc[nH]c32)O1,x,54.8*,x,x,x,x
COc1cccc(-n2cnc3scc(-c4cccs4)c3c2=O)c1,4.9,13.7,-3.1,-42.4,1.1,1.1
CCOC(=O)c1cc2c(=O)n3ccccc3nc2n(C(C)C)c1=NC(=O)c1ccncc1,-9.2,11.3,7.2,-7.7,17.6*,1
CC1CCCCC1NS(=O)(=O)c1ccc(S(=O)(=O)NCc2ccncc2)cc1 (centres undefined),23.4,-1.1,-0.3,55.0*,-3.3,1.1
CN1CCN(Cc2nc3ccccc3c(=O)n2Cc2nc(-c3ccc4ccccc4c3)cs2)CC1,11.0,x,7.7*,x,x,x
Nc1nc2nc(-c3ccc(OCc4ccccc4)cc3)cc(C(F)(F)F)n2n1,2.0,15.2,5.0,-69.5,33.1*,x
C[C@@]12CC[C@H]3c4ccc(OP(=O)(O)O)cc4CC[C@@H]3[C@H]1CCC2=O,x,-7.8,x,x,x,x
COc1cccc(C2=NOC(C(=O)NC(C)C)C2)c1 (centres undefined),-5.8,-1.8,-1.1,-48.7,-8.5,1.3
CCOC(=O)c1cc2c(=O)n3ccccc3nc2n(CCCOC)c1=NC(=O)c1cccnc1,-18.6,19.2,2.8,-17.7,21.7*,1
O=C(O)c1[nH]c2ccccc2c1-c1ccccc1,-12.0,80.0*[fluorescence artefact?],-1.4,-0.1,-2.1,1.3
CN(C)[C@H]1C(=O)C(C(=O)NCN2CCCC2)=C(O)[C@@]2(O)C(=O)C3=C(O)c4c(O)cccc4[C@](C)(O)[C@H]3C[C@H]12,x,5.3,x,x,x,x
COc1cc(O)c2c(O)c3c(c4c2c1[C@]1(C4)C(C)=CCCC1(C)C)[C@H](O)[C@@]1(O)CC(=O)C(C(N)=O)=C(O)[C@]1(O)C3=O,x,45.6,x,x,x,x
CCc1ccc(C2=NN(S(C)(=O)=O)C(c3cccs3)C2)cc1 (centres undefined),-1.7,-2.2,-0.2,-3.2,-1.8,1.6
CN(CC(=O)O)CC(=O)O,x,-0.4,x,x,x,x
CCOC(=O)CN(C(=O)CSc1nnc(COc2ccc(OC)cc2)n1C)c1ccccc1,-3.5,2.3,-1.8,14.0,96.0*,1
NC(=S)c1cc2ccc(O)cc2oc1=O,-1.4,x,14.0*,-52.2,37.6*,x
CCN(CC)c1ncnc2c1[nH]c1ccccc12,23.9,9.2,-3.1,-5.9,-7.4,x
O=c1oc2c(CN3CCOCC3)c(O)ccc2c2ccccc12,0.3,0.8,-0.7,-7.2,-5.5,1.7
O=C1C(N2CCOCC2)=C(n2nnc3ccccc32)C(=O)c2ccccc21,-1.6,52.3*,-1.1,-16.3,-0.6,x
Cc1ccc(CN2CCN(Cc3ccc(C)o3)[C@@H](C)C2)o1,x,23.2,x,x,x,x
COc1ccc(Br)cc1CN1CCCC(C(=O)N2CCCCC2)C1 (centres undefined),-7.0,3.2,-2.1,-2.8,-2.0,1.2
CCCCOC(=O)c1ccc(-c2ccc(/C=N/NC(=S)NCC)o2)cc1,-1.4,x,6.0,-37.5,23.5*,x
SMILES,GALR2 antag,Smad3 FoxH1 inh,GALR2 ag,S1P2 antag,S1P2 agonist,MT1-MMP txn act
COc1cc(C(=O)NCc2ccccc2)cc(Br)c1OC,5.5,x,0.2,x,x,x
Cn1c(COc2ccccc2)nnc1SCc1nc2ccccc2[nH]1,12.0,94.0*,0.1,-36.4,-1.6,1.2
CN(C(=O)Nc1ccccc1)C1CCS(=O)(=O)C1 (centres undefined),-6.7,2.0,-1.0,-2.0,-4.1,1.2
COc1ccc(CN[C@H](C)C(=O)O)cc1,x,-7.0,x,x,x,x
O=C(NCC1(c2ccccc2)CCCC1)C(=O)N1CCOCC1,12.0,-8.5,-1.3,-13.7,75.0*,1.3
CCCCNc1c(CN)cnc2cc(Cl)ccc12,x,4.8,x,x,x,x
COC(=O)c1ccc(C(NC(=O)OCc2ccccc2)/C(I)=C/[C@@H](C)C(=O)O)cc1 (some centres undefined),x,x,x,x,x,1
O=C(/C=C/c1cn(CC(O)CN2CCCCC2)c2ccccc12)c1cccs1 (centres undefined),8.7,x,0.1,x,x,x
CCOC(=O)C(C)(C)[C@H](O)C(C)C,x,-11.1,x,x,x,x
O=[N+]([O-])c1ccc([C@@H](Nc2ccccc2)c2ccc3cccnc3c2O)cc1,x,15.3,x,x,x,x
NCCCc1c(-c2ccccc2)nc(N)[nH]c1=O,x,-17.5,x,x,x,x
O=C(O)Cc1[nH]cnc1C(=O)O,x,9.0,x,x,x,x
Cc1nc2sc3c(NCc4ccco4)ncnc3c2c2c1COC(C)(C)C2,-13.5,x,-1.6,-34.1,26.5*,0.9
CS[C@@]12C(=O)C[C@@]3(C)[C@@H](CC[C@@]3(O)C(=O)CO)[C@H]1CCC1=CC(=O)CC[C@]12C,x,-11.2,x,x,x,x
CC(C)CN(CC(C)C)c1nc(N)c(C#N)c(CC#N)c1C#N,-3.1,x,6.3*,-28.3,-2.6,1.2
CC[C@@H](Nc1ncnc2nc[nH]c12)C(=O)O,x,-0.2,x,x,x,x
CCCn1c(NCc2c[nH]c3ccccc23)nc2ccccc21,2.0,-4.2,-0.7,-30.6,21.5*,1.4
CCCn1c2ccccc2c2nnc(SC(CC)C(=O)Nc3cc(C)on3)nc21 (centres undefined),-5.8,-4.3,0.5,-37.5,29.7*,1
Cc1ccccc1OCC(O)Cn1nnc2ccccc21 (centres undefined),4.5,1.4,0.0,-2.8,-7.7,2*
COc1ccccc1OCCOc1ccc(/C=C2/C(=N)N3OC(C)=CC3=NC2=O)cc1OC,0.2,x,-2.5,-6.9,-4.1,x
Cc1cc(OCc2nc(N)nc(N)c2-c2ccc(Cl)c(Cl)c2)ccc1[N+](=O)[O-],x,55.8*,x,x,x,x
Cc1cc(C)c2sc(NNC(=O)c3ccc(S(=O)(=O)N4CCc5ccccc5C4)cc3)nc2c1,-1.4,x,7.7*,x,x,x
COc1ccc(NC(=O)C2CCCO2)cc1OC (centres undefined),7.0,71.5*,-3.0,3.5,-3.8,1.2
CC(C)CC(=O)Nc1cc([N+](=O)[O-])ccc1Cl,-7.6,x,-3.0,7.0,17.4*,x
CCOC(=O)c1cc2c(=O)n3ccccc3nc2n(CCCOC)c1=NC(=O)C(C)(C)C,-21.5,6.5,12.2*,-43.0,32.8*,x
SMILES,GALR2 antag,Smad3 FoxH1 inh,GALR2 ag,S1P2 antag,S1P2 agonist,MT1-MMP txn act
CSc1nnc(-c2cc3c(s2)-c2ccccc2CC3)o1,-4.4,x,0.1,16.7,-3.1,x
Cn1c(=O)c2c(nc(N/N=C/c3ccccc3C(=O)O)n2C)n(C)c1=O,x,9.9,x,x,x,x
COc1ccc(C2SCC(C(=O)NCc3ccc(F)cc3)N2C(C)=O)cc1 (centres undefined),4.5,-5.0,-2.9,-13.6,21.6*,x
CCC(=O)Nc1ncnc2ncn(C(=O)CC)c12,x,1.2,x,x,x,x
NS(=O)(=O)c1ccc(N2N=C(c3ccccc3)CC2c2ccccc2)cc1 (centres undefined),-12.2,x,5.4*,x,x,x
Cc1cc2ncn(CC(=O)O)c2cc1C,x,15.4,x,x,x,x
